Source: PubChem BioAssay AID2451 (National Center for Advancing Translational Sciences (NCATS), 2010)
The campaign covered roughly 290,000 compounds. About 2,100 (0.72%) were called active. About 4% were inconclusive and are not listed. Only a selection was taken, and actives are over-represented in it overall. Unmarked numbers belong to inactive results. Calls come from the whole dose curve; as a rule, active = well fitted inhibition curve with a large enough effect; inconclusive = small, poorly fitted or top-dose-only effect, or effect the other way; inactive = flat fitted curve, though single readings scatter.

biological target: Fructose-bisphosphate aldolase (Giardia intestinalis (strain ATCC 50803 / WB clone C6)) (UniProt A8B2U2); test: qHTS Assay for Inhibitors of Fructose-1,6-bisphosphate Aldolase from Giardia Lamblia; conditions: purified Giardia FBPA; series mostly up to 59.6 µM; activity, negative = inhibition: at the top concentration; note: nearly all actives have a fitted effect of over 55% in size
Sequence (A8B2U2 whole entry, looked up): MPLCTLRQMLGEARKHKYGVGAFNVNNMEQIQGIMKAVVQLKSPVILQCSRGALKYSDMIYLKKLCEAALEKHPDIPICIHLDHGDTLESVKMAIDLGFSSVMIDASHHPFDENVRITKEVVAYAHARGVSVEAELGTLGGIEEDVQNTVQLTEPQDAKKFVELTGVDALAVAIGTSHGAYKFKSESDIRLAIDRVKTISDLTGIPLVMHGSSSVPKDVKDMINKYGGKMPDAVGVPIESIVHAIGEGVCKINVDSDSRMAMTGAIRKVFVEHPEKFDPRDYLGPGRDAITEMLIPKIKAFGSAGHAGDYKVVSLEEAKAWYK
Text: Assay Provider: Osnat Herzberg, University of Maryland
The objective of this project is to obtain compounds that inhibit Giardia lamblia growth. G. lamblia is a human pathogen which afflicts impoverished nations; it is the most common cause of outbreaks of diarrhea in the United States. During the course of our study of potential drug targets in Giardia, we have identified the Class II (Zn2+ functions in electrophilic catalysis) fructose-1,6-bisphosphate aldolase (FBPA) as an excellent candidate for drug targeting. FBPA is a key glycolytic pathway enzyme, essential for G. lamblia survival. The human FBPA belongs to the Class I aldolases, which have a different substrate binding site structure and a radically different catalytic mechanism (employing a lysine-Schiff base intermediate). Therefore, affinity-based or mechanism-based inhibitors of the Giardia FBPA are expected not to interfere with the catalytic function of the human FBPA.
A glyceraldehyde-3-phosphate dehydrogenase/triose phosphate isomerase/NAD/arsenate coupled assay was adapted to the 1536-well HTP format for use in the primary screen. This was done by coupling it to a diaphorase/resazurin/resorufin reaction that can be monitored by fluorescence (excitation, 544 nm; emission, 590 nm). Compounds identified in this screen will be further evaluated by coupling the glycerol-3-phosphate/triose phosphate isomerase/NADH assay to a phenazine methosulfate/tetranitroblue tetrazolium color reaction. False positives due to the dehydrogenases and diaphorase inhibition will be eliminated, and selectivity assay will triage inhibitors of mammalian triose phosphate isomerase and the Class I FBPA. G. lamblia FBPA inhibitors identified by the in vitro analyses will be examined for growth inhibition of Giardia trophozoites, and for cytotoxicity in human cells.
Step,Parameter,Value,Description
1,Enzyme reagent,2 uL,40 nM FBPA
2,Compound,23 nL,3.68 nM-57.5 uM final concentration
3,Time,10 min,RT Incubation
4,Substrate/detection Reagent,2 uL,Substrate + enzyme coupling system + AmpLite Red kit
5,Time,20 min,RT Incubation
6,Detector,525 nm/598 nm (Fluorescence),ViewLux Fluorescence Read (Read 1)
1,Medium-binding black solid-bottom Kalypsys plates. FRD or Kalypsys dispenser, 2 uL of FBPA enzyme. Bottle kept at 4C.
2,Compound Library (10 mM ,1:5 dilution). Pin-transferred for a [final] range of 3.68 nM-57.5 uM.
4,FRD or Kalypsys dispenser, 2 uL of reaction mixture. Bottle kept at 4C and covered in foil to protect from light.
6,ViewLux Protocol 1194; Excitation filter wheel A (525/20 Pol; BODIPY TMR FP), Emission filter wheel B (598/25 S; BODIPY TMR FP S).
Keywords: Fructose-bisphosphate aldolase, FBPA , Giardia lamblia , Giardia, HTS, Inhibitors
% is set by controls: 0 for no effect and ±100 for the full control effect; potency is the fitted concentration of half-maximal effect.

First: CN1CCN(CCCCOc2cccc3ccccc23)CC1
Second: CC1CCCN(CCOCCOc2ccccc2-c2ccccc2)C1 (stereo unspecified)
The “activity, negative = inhibition” value of the first is higher: -18.8% for the first, -28.2% for the second.

Compared with `COc1ccc(C(=O)NNS(=O)(=O)c2ccc(C)cc2)cc1`, `COc1ccc(C(=O)NCCSc2ccccc2C)cc1` is higher in “activity, negative = inhibition” value: -0.057% for the first, 9.8% for the second.

Compared with `CC(NC(=S)NNS(=O)(=O)c1ccc(C(C)(C)C)cc1)c1ccccc1` (stereo unspecified), `CC(CN1CCOCC1)OC(=O)c1ccc(C(C)(C)C)cc1` (stereo unspecified) is lower in “activity, negative = inhibition” value: -2.32% for the first, -23.6% for the second.

First: CCNC(=O)CC1C(=O)N(c2ccc(OC)cc2)C(=O)N1CCOC (stereo unspecified)
Second: Cc1ccc(OCC(=O)Nc2ccc3oc(=O)ccc3c2)cc1C
The “activity, negative = inhibition” value of the first is lower: -9.69% for the first, 10.4% for the second.

Compared with `O=c1oc2ccccc2c(CNc2ccccc2)c1[N+](=O)[O-]`, `Nc1c(C(=O)NCc2ccccc2)nnn1Cc1cccc(Cl)c1` is lower in “activity, negative = inhibition” value: 8.39% for the first, -0.252% for the second.

Compared with `CC(C)CC(=O)N1CCN(Cc2cccc(Cl)c2)CC1`, `O=C(Nc1cccc(Cl)c1)c1cc(S(=O)(=O)N2CCCCC2)c[nH]1` is higher in “activity, negative = inhibition” value: -21.7% for the first, 7.52% for the second.

Compared with `Cc1ccc(O)c(/C=N/NC(=O)COc2ccc3c(C)cc(=O)oc3c2)c1`, `CCN(CC)Cc1c(C(=O)N/N=C/c2cccc(OCc3ccc(F)cc3)c2)nnn1-c1nonc1N` is lower in “activity, negative = inhibition” value: 9.07% for the first, -21.4% for the second.

Compared with `Cc1ccc2c(Cl)c(C(=O)NCCCn3ccnc3)sc2c1`, `Brc1ccc(OCCn2ccnc2)cc1` is higher in “activity, negative = inhibition” value: 0.0784% for the first, 0.307% for the second.

Going from `Cc1cccc(N(Cc2ccccc2)C(=O)c2ccccc2F)c1` to `Cc1cnc(NC(=O)CSc2nnc(-c3ccccc3)n2Cc2ccccc2)s1`, the “activity, negative = inhibition” value falls from 7.97% to 3.82%.

Going from `COC(=O)c1cc(S(=O)(=O)N2CCN(c3cc(C)ccc3C)CC2)c[nH]1` to `Cc1ccc(S(=O)(=O)N(CCCN(C)C)Cc2ccc3c(c2)OCO3)cc1`, the “activity, negative = inhibition” value rises from -28.7% to 17.3%.

Going from `COc1ccc(C2c3[nH]c4ccccc4c3C[C@H]3C(=O)N(CC(C)C)CC(=O)N23)c(OC)c1` (stereo partly specified) to `CCc1ccc2c(c1)C(c1ccc([N+](=O)[O-])cc1)=NNC(c1ccccc1)=N2`, the “activity, negative = inhibition” value falls from 8.11% to 0.182%.

Compared with `CCc1nnc(NC(=O)CSc2nnc(-c3ccncc3)n2Cc2ccccc2)s1`, `Cc1c(C)c(C)c2[nH]c(=S)[nH]c2c1C` is lower in “activity, negative = inhibition” value: 0.288% for the first, -0.981% for the second.

For `CN1CCN(CCCCOc2ccccc2-c2ccccc2)CC1`, the Potency was 19.9 µM (active).
For `Cc1ccc(S(=O)(=O)NNC(=S)NC(C)(C)C)cc1`, the Potency was 11.2 µM (active).
In the case of `Clc1cccc(CN2COc3c(cc(Cl)c4cccnc34)C2)c1`, the Potency is reported as 17.7 µM (active).
`C=CCc1cc(C)ccc1OCCCn1ccnc1` was tested, and the Potency was 25.1 µM (active).
With `Cc1cccc(-c2nnc(SCC(=O)O)n2Cc2ccccc2)c1` the Potency was 15.8 µM (active).
In the case of `O=c1[nH]c(=S)[nH]c2[nH]c(=S)[nH]c12`, the Potency is reported as 12.6 µM (active).
For `CCc1ccc2c(c1)C1(NN=C(c3ccccc3)S1)C(=O)N2` (stereo unspecified), the Potency was 15.8 µM (active).
